# Most compounds without a hit are left out; they make up all but 2.9% or so of the library.
# PfHsp90 yeast 2: growth inhibition of PfHsp90-expressing yeast, primary screen, antimalarial PfHsp90 inhibitor project, S. cerevisiae, BacTiter-Glo luminescence, single point, set 2; BacTiter-Glo ATP, 48 h; yeast lacking PDR1 and PDR3 efflux regulators; inhibition, % at 9.4 µM; 310,000 tested, 0.32% active; AID 504621, 2011;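 active = every replicate shows inhibition above about 80%, whatever the replicate mean, limit read from the data; inconclusive = mean inhibition reaches the set limit but some replicate falls short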;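 note: 0% = DMSO neutral controls and 100% = 20 µM radicicol positive controls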
# Glyco luc inh: increase of ERlucT glycosylation luciferase signal, primary screen, N-linked glycosylation inhibitor project, D54 ERlucT cells, luminescence, set 2; D54 ERlucT glycosylation luciferase reporter, 24 h; percent of 100 nM tunicamycin response; reporter increase, % at 12.5 µM; 360,000 tested, 0.23% active; AID 588692, 2011;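 active = mean luciferase reporter signal, scaled so untreated is 0 and the glycosylation-blocking control 100, at or above a set limit in every replicate; inconclusive = mean reaches the limit but not every replicate does; inactive = mean below the limit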;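 note: luciferase carries N-glycosylation sites so blocking glycosylation raises the light; 0% = median of neutral control wells and 100% = median of 100 nM tunicamycin wells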
# TRPM1 prom inh: inhibitors of MITF-dependent TRPM1 promoter reporter, primary screen, cell-based, SK-MEL-5, single point, luciferase; SK-MEL-5 TRPM1 promoter luciferase, 24 h; inhibition, % at 12.5 µM; 330,000 tested, 0.83% active; AID 488899, 2010;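 active = mean inhibition across replicates of 60% or more, whatever share of single replicates reaches that level; inconclusive = some that reach 60%, reason not given; inactive = mean inhibition across replicates below 60%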
# MITF act: activators of MITF-driven TRPM1 promoter reporter, primary screen, cell-based, SK-MEL-5, luciferase, single point | SK-MEL-5 TRPM1-promoter luciferase, 24 h; % of positive control, neutral wells = 0 | activation, % at 12.5 µM | 300,000 tested, 0.75% active | AID 588334, 2011;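 active = mean activation of at least 80% with every replicate also reaching 80%; inconclusive = mean reaches 80% but some replicate falls short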;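 note: 0% = neutral control wells and 100% = parthenolide positive control wells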
# NSD2 inh: NSD2 histone methyltransferase inhibitors, primary screen, biochemical, AlphaScreen, single concentration, set 2; 310,000 tested, 0.54% active; NSD2 peptide methylation, 120 min; inhibition, % at 12.5 µM; AID 743445, 2014; Histone-lysine N-methyltransferase NSD2 (Homo sapiens), O96028; in the data active = inhibition above about 50%
# Target sequence (O96028 whole entry, looked up): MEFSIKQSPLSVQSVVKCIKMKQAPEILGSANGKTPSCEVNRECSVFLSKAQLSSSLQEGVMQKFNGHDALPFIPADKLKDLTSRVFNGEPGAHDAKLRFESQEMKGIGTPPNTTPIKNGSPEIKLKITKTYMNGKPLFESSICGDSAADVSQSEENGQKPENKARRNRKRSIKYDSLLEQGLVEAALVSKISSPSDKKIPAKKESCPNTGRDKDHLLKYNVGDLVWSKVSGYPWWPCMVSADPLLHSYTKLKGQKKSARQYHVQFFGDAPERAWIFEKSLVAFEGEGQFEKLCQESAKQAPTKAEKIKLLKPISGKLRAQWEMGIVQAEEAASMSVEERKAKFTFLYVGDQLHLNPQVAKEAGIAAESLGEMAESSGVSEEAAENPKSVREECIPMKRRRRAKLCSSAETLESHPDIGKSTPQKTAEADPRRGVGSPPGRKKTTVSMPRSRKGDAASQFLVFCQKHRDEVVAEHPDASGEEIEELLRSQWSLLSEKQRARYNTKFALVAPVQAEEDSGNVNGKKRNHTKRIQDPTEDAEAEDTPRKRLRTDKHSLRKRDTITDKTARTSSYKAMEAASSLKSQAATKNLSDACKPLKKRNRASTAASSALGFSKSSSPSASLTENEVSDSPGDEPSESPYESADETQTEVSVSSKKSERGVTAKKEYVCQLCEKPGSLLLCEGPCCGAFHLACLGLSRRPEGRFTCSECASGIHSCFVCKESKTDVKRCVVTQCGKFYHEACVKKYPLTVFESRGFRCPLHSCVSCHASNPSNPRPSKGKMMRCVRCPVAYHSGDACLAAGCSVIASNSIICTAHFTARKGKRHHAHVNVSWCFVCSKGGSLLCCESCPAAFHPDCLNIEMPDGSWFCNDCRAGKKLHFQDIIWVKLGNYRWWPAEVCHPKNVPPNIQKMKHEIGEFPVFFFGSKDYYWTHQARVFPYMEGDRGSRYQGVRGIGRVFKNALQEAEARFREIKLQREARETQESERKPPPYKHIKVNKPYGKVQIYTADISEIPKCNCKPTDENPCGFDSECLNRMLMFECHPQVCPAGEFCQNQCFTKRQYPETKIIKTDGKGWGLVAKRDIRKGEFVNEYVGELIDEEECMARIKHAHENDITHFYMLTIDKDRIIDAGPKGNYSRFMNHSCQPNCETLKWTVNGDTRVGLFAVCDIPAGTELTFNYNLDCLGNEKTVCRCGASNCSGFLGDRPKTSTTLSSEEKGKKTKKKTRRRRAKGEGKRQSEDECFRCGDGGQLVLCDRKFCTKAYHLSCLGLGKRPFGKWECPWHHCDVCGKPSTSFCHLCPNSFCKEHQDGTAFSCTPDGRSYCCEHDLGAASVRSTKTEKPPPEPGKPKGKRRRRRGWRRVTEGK
# Wnt bcat act: Wnt/beta-catenin pathway activators, primary screen, cell-based, plate reader, single point | Wnt/beta-catenin reporter cell assay, activator | activation, % at 9.35 µM | 300,000 tested, 1.2% active; in the data active = activation above about 30%, passing the limit was not always enough; inconclusive = no clear call, values can overlap the other calls;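 note: 0% = neutral control wells and 100% = positive control wells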
# * hit, by the source's call; ? = inconclusive; · = not tested or not shown.
SMILES,PfHsp90 yeast 2,Glyco luc inh,TRPM1 prom inh,MITF act,NSD2 inh,Wnt bcat act
Cc1csc(=N)n1-c1ccc(Cl)cc1,-9.0,0.1,-100.1,96.8*,2.2,-1.1
CCN(CC1CCCO1)C(=O)c1cc(COc2cc(C)c(Cl)c(C)c2)on1 (stereo not given),30.0,-4.0,-86.6,90.5*,-3.7,29.8
CC(C)c1ccc(/C=C(\c2nc3ccccc3[nH]2)S(=O)(=O)c2ccccc2)cc1,-9.0,-5.9,87.5*,-87.2,-1.3,·
Cc1ccc2c(c1)cc(CN(Cc1ccco1)C(=O)COc1ccccc1)c1nnnn12,·,1.6,2.9,·,-3.6,-5.5
CN(C)CCNc1ncnc2c1sc1nc(N3CCCC3)c3c(c12)CC(C)(C)OC3,-4.6,-11.3,19.5,·,13.4,6.9
N/C(Cc1ccc(Cl)c(Cl)c1)=N\OC(=O)c1ccc(Br)o1,94.6*,-0.6,-2.5,·,0.7,-0.4
Cc1ccc(OCC(=O)Oc2cccc(C)c2C)cc1,5.3,3.7,2.3,-0.5,-3.8,-1.1
Cc1ccc(-n2c(SCC(=O)Nc3ccc(S(=O)(=O)Nc4cc(C)nc(C)n4)cc3)nnc2-c2cccs2)cc1,·,·,·,·,10.9,·
CCc1cc(-c2nnn(CCC3COCCO3)c2CC)cc(CC)c1-c1cn(Cc2ccc3ccccc3c2)nn1 (stereo not given),·,0.4,·,·,·,-1.8
O=C(Nc1cccc(Cl)c1)N1CCCCCC1,12.0,-1.9,-3.1,1.3,0.3,5.4
Cc1ccc2c(C)c(C(=O)Nc3ccc(S(N)(=O)=O)cc3)oc2c1C,-3.5,-0.6,-21.6,20.8,-7.2,30.0*
CC1CCCCN1CCNC(=O)c1ccc2c(c1)N(Cc1ccccc1F)C(=O)c1ccccc1S2=O (stereo not given),-12.7,-4.2,-8.6,9.4,11.2,-0.9
CN1CCc2c(sc(NC(=O)Cc3ccccc3)c2C(N)=O)C1,13.3,0.0,·,·,·,2.5
O=C(CCCNC(=O)c1ccc(Cl)cc1)OCc1cccc(Br)c1,113.4*,-1.6,6.6,-3.7,5.2,7.1
N/C(=N\OC(=O)COc1ccc(Br)cc1Cl)c1cccnc1,-7.8,-1.1,-113.3,110.9*,·,5.8
O=C1Cc2c(-c3ccccc3)cc(-c3cccc(Cl)c3)nc2-c2ccccc2N1,-35.0,72.3*,45.0,-46.9,-2.4,-1.0
CC(C)CCCCCCCCCCCCC(=O)NCC(=O)NC1C(O)C(O)C(Nc2ncnc3nc[nH]c23)OC1C(O)CO (stereo not given),-10.9,-17.3,76.2*,·,-0.8,·
Cc1cc(=O)n2ccccc2c1C#N,7.2,1.9,6.2,-4.1,1.2,·
COc1ccc(-c2nnc(-c3cccnc3)o2)cc1,·,-0.5,-45.8,·,13.7,35.9*
COc1ccc(-c2csc(NC(=O)C3CCN(c4ncnc5sc(C)c(C)c45)CC3)n2)cc1OC,-12.0,-11.3,85.7*,-85.2,-6.7,-14.2
Cc1ncsc1C(=O)Nc1nc2c(s1)CC(C)CC2 (stereo not given),34.4,-3.0,-57.8,53.8,-0.4,32.3*
CC(C)(C)c1ccc(OCc2ccc(C(=O)NCc3cccnc3)o2)cc1,-14.0,-1.2,-50.2,59.3,0.7,51.3*
COC1=C(Nc2ccc(O)cc2)C(=O)c2ccccc2C1=O,8.9,-1.4,80.1*,-79.9,46.2,6.6
O=C(CN(C(=O)c1csnn1)c1cccc2ccccc12)NCc1ccc(F)cc1,21.1,-3.5,1.8,2.7,-4.7,-3.8
O=C(NC(=S)NCC1CCCO1)c1ccc(Cl)cc1 (stereo not given),-11.9,1.1,-84.1,87.7*,-0.5,1.9
SMILES,PfHsp90 yeast 2,Glyco luc inh,TRPM1 prom inh,MITF act,NSD2 inh,Wnt bcat act
COc1ccc2c(c1)OC[C@H]1[C@H]2N2C(=O)c3cc(F)ccc3NC(=O)[C@@]2(C)[C@H]1c1ccccc1,-11.5,16.0,1.2,1.8,·,-0.7
CCN(CC)S(=O)(=O)c1cccc(C(=O)N/N=C/c2ccc([N+](=O)[O-])o2)c1,3.6,51.5*,84.7*,-83.9,-0.5,-1.3
CCCCn1c(SCC(=O)NC2CC2)nnc1-c1ccncc1,-19.7,1.7,-1.5,0.4,-3.7,0.3
COc1ccc2nc(SCC(=O)Nc3cc(C)on3)c(C#N)cc2c1,-17.3,0.3,-44.3,47.5,6.1,7.5
O=C(C1CCCN(S(=O)(=O)c2ccccc2F)C1)N1CCN(Cc2ccccc2)CC1 (stereo not given),·,·,·,·,-1.0,·
Cc1nnc(SC(=O)N2c3ccccc3Sc3ccccc32)s1,18.5,-11.6,76.4*,-73.5,1.7,-9.2
COC(=O)c1cc(S(=O)(=O)N2CCN(c3ccccc3Cl)CC2)cn1C,·,·,·,·,28.1,·
CCN1CCN(Cc2ccc(NC(=O)c3ccc(C)c(NC(=O)c4cncc(-c5cccs5)c4)c3)cc2C(F)(F)F)CC1,·,-22.0,96.7*,-96.4,·,·
Cc1ccc(-n2nnc(-c3cnc4ccccc4c3)n2)cc1,-6.2,-12.2,7.2,-5.8,·,22.8
O=c1c2cc([N+](=O)[O-])ccc2sn1-c1ccccc1,·,-1.2,·,·,·,-0.9
CC(=O)Nc1cc(-c2ccc(N3CCN(C)CC3)cc2)cn2c(-c3ccccc3)cnc12,·,-1.3,·,·,22.5,37.7*
CC(C)=CCC/C(C)=C/C[C@]12C[C@H](C(=O)O)N(C(=O)OC(C)(C)C)[C@@H]1N(C(=O)OC(C)(C)C)c1ccccc12,·,·,·,·,18.0,·
O=C1C=C(O)c2cccc(O)c2C1=O,-5.2,4.4,22.1,-22.7,·,-1.2
CC(=O)c1ccc(OCc2cc(C(=O)N(C)Cc3ccccn3)no2)cc1,-3.2,1.1,-95.4,99.2*,-1.4,19.1
O=[N+]([O-])c1cc(Cl)ccc1Sc1cccc2cccnc12,-6.3,-1.0,19.9,-13.6,1.3,-3.4
Cc1cccc(-c2nc3ccccc3c(=O)[nH]2)c1,-27.2,0.4,-97.4,96.8*,15.8,25.7
Oc1nc(Nc2cccc(Cl)c2)sc1/C=C1\C=Nc2ccccc21,-25.1,5.9,-1.7,0.5,-0.9,1.3
O=S(=O)(Nc1ccc(S(=O)(=O)Nc2cccc3ccccc23)cc1)c1ccccc1,-7.5,-0.1,-6.0,·,-0.9,-5.5
Clc1cc(Cl)c2nc(N3CCOCC3)sc2c1,·,-1.8,-37.1,·,-6.3,41.9*
Cc1cc(NCc2ccccn2)n2ncc(-c3ccccc3)c2n1,4.0,-6.0,-19.4,·,11.5,55.8*
Nc1nc2ccccc2cc1-c1cccs1,12.6,1.9,-78.3,90.2*,-9.4,20.1
O=C(Nc1ccc(S(=O)(=O)NC2=NCCCCC2)cc1)c1cccs1,4.1,-1.2,0.3,-0.7,17.2,-4.2
CC(C)C(=O)N1CCN(c2ccc(NC(=O)c3ccc([N+](=O)[O-])o3)cc2)CC1,2.4,-18.2,92.3*,-91.5,37.9,-0.1
COc1cccc(NC(=O)c2ccc3c(c2)CCCC3)c1,1.8,-11.2,-43.0,45.6,-5.2,-0.5
